# “And” between values parts separate entries of the source, which are not always exact repeats. Identical values can stand only once. In all, about 73,000 compounds went through this assay and about 2,500 (3.4%) were called active. Entries that show only a call come without a potency. Inconclusive results (about 7%) are left out. This excerpt belongs to a sample that is enriched for actives. Values without a mark were called inactive. Calls come from the whole dose curve; as a rule, active = well fitted inhibition curve with a large enough effect; inconclusive = small, poorly fitted or top-dose-only effect; inactive = no such curve, though single readings can be large or run the other way.
# Target: 3-hydroxyacyl-CoA dehydrogenase type-2 (Homo sapiens) (UniProt Q99714)
# Assay: qHTS Assay for Inhibitors of HADH2 (Hydroxyacyl-Coenzyme A Dehydrogenase, Type II); note: nearly all actives have a fitted effect of over 60% in size
# Settings: recombinant HADH2, NADH fluorescence, beta-hydroxybutyryl-CoA; series mostly up to 57.1 µM
# How it was run: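 His-tagged recombinant enzyme from E. coli, 20 nM, preincubated 15 min RT with compound; reaction started with 1 mM NAD+ and 90 uM beta-hydroxybutyryl-CoA in 100 mM Tris-HCl pH 9.0. NADH fluorescence (ex 360/em 450) read over 4 min; last-minus-first difference.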
# Potency is the fitted concentration of half-maximal effect.
# Chain of 3-hydroxyacyl-CoA dehydrogenase type-2 (Homo sapiens) (Q99714 whole entry, looked up): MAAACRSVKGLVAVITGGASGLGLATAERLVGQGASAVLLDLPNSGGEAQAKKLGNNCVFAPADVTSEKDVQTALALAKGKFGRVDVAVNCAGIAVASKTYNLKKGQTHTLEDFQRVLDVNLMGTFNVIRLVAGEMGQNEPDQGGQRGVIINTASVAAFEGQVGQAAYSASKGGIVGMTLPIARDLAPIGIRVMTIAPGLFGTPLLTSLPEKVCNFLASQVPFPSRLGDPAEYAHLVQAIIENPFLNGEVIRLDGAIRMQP
# Chain of 3-hydroxyacyl-CoA dehydrogenase type-2 (Homo sapiens) (Q99714 whole entry, looked up): as above
Compound,Potency,"activity change, negative = inhibition"
COc1ccc(-c2nnc(SCC(=O)c3cccs3)o2)c(OC)c1,inactive,–
COc1ccc(-c2oc3cc(OC)ccc3c2C(=O)c2ccc(C#N)cc2)cc1,inactive,–
CN(CCc1ccccn1)S(=O)(=O)c1ccc2c3c(cccc13)C(=O)N2,31.6 µM (active),–
CC(=NCc1ccco1)C1=C(O)c2ccccc2C1=O,inactive,–
CCOC(=O)c1cc2n(c1C)-c1ccccc1C2=O,inactive,–
CC1(CCC(=O)OC2CCCCC2)OCCO1,–,-20.4% [at 11.4 µM]
O=c1nc2s/c(=C\c3ccco3)c(=O)n2nc1Cc1ccccc1,7.94 µM (active),–
COc1cccc(C(=O)c2cc3ccc(O)cc3oc2=O)c1,inactive,–
CC(=O)c1c(N2CCOCC2)nc(=S)n(-c2cc(C)ccc2C)c1C,inactive,–
CCCC(Cl)CCCC(Cl)CCC(Cl)CCC(Cl)CCC(Cl)CCCC(Cl)CCC (stereo unspecified),inactive,–
CC(C)CC1(C(=O)NCc2ccccn2)C=CCN1C(=O)c1ccccc1 (stereo unspecified),inactive,–
CCOCCCNC(=O)c1c[nH]c2cc(C)ccc2c1=O,inactive,–
O=C(Nc1cccnc1)c1ccc2c(c1)OCO2,inactive,–
COC(=O)c1ccc(C(NC(=O)OCc2ccccc2)/C(C)=C/[C@@H](C)C(=O)NCc2cc(C)on2)cc1 (stereo partly specified),inactive,–
O=C1NC(=O)[C@@](Cc2ccccc2)(c2cccnc2)N1,–,1.4% [at 11.4 µM]
CCn1c(CNC(=O)c2ccc(OC)c(OC)c2)nnc1SCC(=O)Nc1ccccc1,inactive,–
CCCc1[nH]nc2c1C(c1ccc(Br)s1)C(C#N)=C(N)O2 (stereo unspecified),10 µM (active),–
CC(C)NC(=O)N1CC[C@@]2(CCCN(C(=O)c3cccc(F)c3)C2)C1,inactive,–
CCCCC(=O)Nc1ccc2c(c1)OCCO2,inactive,–
CCC(=O)Nc1ccc(C(=O)Nc2ccc3c(c2)C(=O)N(CC2CCCO2)C3=O)cc1 (stereo unspecified),10 µM (active),–
CN(C)C(=O)/N=N\C(=O)N(C)C,0.631 µM (active),–
C[C@H](CCC(=O)NCC(=O)O)[C@H]1CC[C@H]2[C@H]3[C@@H](C[C@@H](O)[C@]12C)[C@]1(C)CC[C@H](O)C[C@@H]1C[C@@H]3O,–,2.57% [at 25.6 µM]
CCc1cc(=O)oc2cc(C)cc(OC(C)C(=O)O)c12 (stereo unspecified),inactive,–

Compound,Potency,"activity change, negative = inhibition"
Cn1c(=S)c2[nH]c(SCCCc3ccccc3)nc2n(C)c1=O,–,7.85% [at 11.4 µM]
O=C(c1cc(C(F)(F)F)cc(C(F)(F)F)c1)N1CCC2(CC1)CN(c1ccncc1)C2,inactive,–
COC(=O)C(C)Sc1ccc2nnc(-c3cccc(F)c3)n2n1 (stereo unspecified),12.6 µM (active),–
COC(=O)[C@@]1(Cc2ccc(OC)cc2)[C@H]2c3cc(C(=O)N4CCCC4)n(Cc4ccc(C(F)(F)F)nc4)c3C[C@H]2CN1C(=O)c1ccccc1,inactive,–
CCC1=C/C(=C\c2ccc3c(c2)OCO3)C(=O)S1,31.6 µM (active),–
Cc1cccc(C(=O)O)c1,inactive,–
CS(=O)(=O)Nc1cccc(-c2cncnc2Nc2ccccc2)c1,inactive,–
N[C@@H](C(=O)O)c1ccc(P(=O)(O)O)cc1,inactive,–
COc1cccc([C@H](O)Cn2cc(-c3ccc(CON=C(C)C)cc3)nn2)c1,–,4.01% [at 11.4 µM]
COc1ccc2c(=O)cc(-c3ccccc3)oc2c1O,inactive,–
CC(N)=NCc1cccc(CN)c1,inactive,–
CC/C=C/C/C=C/C/C=C/CCCCCCCC(=O)OCC,inactive,–
Nc1ccc2[nH]cc(CCC(=O)O)c2c1,–,-22.6% [at 11.4 µM]
COc1ccccc1C(=O)n1nc(-c2ccccc2)nc1N,inactive,–
Cc1nc2cnc(N3CCN(C)CC3)nc2n(C[C@H]2CCCO2)c1=O,inactive,–
O=c1[nH]nc(Cc2ccccn2)c2ccccc12,inactive,–
CC(C)CSC[C@@H]1O[C@H](n2cnc3c(N)nccc32)[C@H](O)[C@@H]1O,–,7.39% [at 11.4 µM]
Cc1nc(C)c(C(=O)Nc2cccc(C)c2C)o1,10 µM (active),–
CS(=O)(=O)N1CCC2(CC1)CN(Cc1cc(C(F)(F)F)cc(C(F)(F)F)c1)C2,inactive,–
O=C(NCc1ccccc1)[C@H]1C[C@@H]1[C@H](NP(=O)(c1ccccc1)c1ccccc1)c1ccccc1,inactive,–
O=c1oc2cc(O)ccc2cc1-c1ccc(F)cc1,inactive,–
C1=C(N2CCOCC2)/C(=C/c2nc3ccccc3[nH]2)CC1,3.98 µM (active),–
CCCc1[nH]nc2c1C(C1CC=CCC1)C(C#N)=C(N)O2 (stereo unspecified),inactive,–

Compound,Potency,"activity change, negative = inhibition"
O=C(O)COc1c(Cl)cc(Cl)c2cccnc12,–,7.63% [at 11.4 µM]
COc1cc(NC(=O)N2CCOCC2)cc(OC)c1,inactive,–
C[C@]1(C(=O)NCCc2c[nH]c3ccccc23)C=C[C@@H](Cc2ccccc2)N1C(=O)c1ccccc1,inactive,–
CCCCCCc1ccc(O)cc1O,inactive,–
CCOc1ccccc1C1C(C(=O)OC)=CN(C)C=C1C(=O)OC,31.6 µM (active),–
Cc1cnc(CNc2ncncc2-c2ccccc2Cl)cn1,inactive,–
COc1ccc(-c2nc3cnc(OC)nc3n(Cc3ccc(F)cc3)c2=O)cc1,inactive,–
CCCCC/C=C/C=C/C=O,inactive,–
CCn1c(=N)c(C(=O)NCCCOC)cc2c(=O)n3cccc(C)c3nc21,3.98 µM (active),–
C=CC(=O)OCCOCCOCCOCCOC(=O)C=C,inactive,–
Cc1cccc(-n2c(N)c(C(=O)N3CCN(C)CC3)sc2=S)c1,0.631 µM (active),–
COCCNc1cc(-c2c(C)noc2C)ncn1,inactive,–
Nc1cc(=O)nc(SCc2ccccc2)n1Cc1ccco1,inactive,–
CC(C)c1ccc2c([Si](C)(C)C)c3c(nc2c1)-c1cccc(=O)n1C3,inactive,–
CC(=O)Oc1cccc(N2C(=O)C3CC=C(Cl)CC3C2=O)c1 (stereo unspecified),inactive,–
O=c1[nH]c(-c2cccs2)nc2ccccc12,inactive,–
O=C(OCC(COC(=O)c1ccccc1)(COC(=O)c1ccccc1)COC(=O)c1ccccc1)c1ccccc1,inactive,–
Cc1cc(C)cc(C#CC2C=CC(Oc3ccc(C4CCCC4)cc3)C(CO)O2)c1 (stereo unspecified),–,10.7% [at 11.4 µM]
CCN1CCCC1CNC(=O)c1cc2c(=O)n(C)c3ccccc3c2n1C (stereo unspecified),31.6 µM (active),–
CCCc1[nH]nc2c1C(c1ccc(OC(=O)c3ccco3)cc1)C(C#N)=C(N)O2 (stereo unspecified),inactive,–
Cc1c(S(=O)(=O)O)ccc(N=Nc2c(O)c(C(=O)O)cc3ccccc23)c1Cl,–,14% [at 11.4 µM]
O=C(Oc1cccnc1)c1cc2ccccc2oc1=O,20 µM (active),–
COc1ncc2nc(-c3ccc(Cl)cc3)c(=O)n(-c3ccccc3)c2n1,inactive,–

Compound,Potency,"activity change, negative = inhibition"
CNc1cc(-c2c(C)noc2C)ncn1,inactive,–
COc1ccc(-n2c(=O)c(C)nc3cnc(N4CCOCC4)nc32)cc1,inactive,–
Cc1cc(C)c2c(n1)nn1c(N3CCN(c4cccc(Cl)c4)CC3)cc(C)nc21,inactive,–
COc1ccc(C[C@H](N)C(=O)N[C@@H]2[C@H](O)[C@H](n3cnc4c(N(C)C)ncnc43)O[C@@H]2CO)cc1,inactive,–
CC(C)NC(=O)N1CCC2(CC1)CCN(C(=O)c1cccn1C)CC2,inactive,–
Cc1nc2nc(COc3ccccc3)[nH]n2c(=O)c1Cc1ccccc1,inactive,–
O=C(O)/C(=C/c1c(C(=O)O)[nH]c2cc(Cl)cc(Cl)c12)c1ccccc1,inactive,–
Nc1ccccc1N,inactive,–
COc1cccc(Cn2c(=O)c(CCc3ccccc3)nc3cnc(N(C)C)nc32)c1,inactive,–
c1ccc(-n2nnnc2N2CCOCC2)cc1,inactive,–
C/C(CCN1CCc2nc(-c3ccccc3)c(-c3ccccc3)cc2C1)=N\O[C@@H](C)c1cn([C@@H]2COC[C@@H]2O)nn1,–,-0.942% [at 11.4 µM]
CCn1c(SCC(=O)NCC2CCCO2)nc2cc(S(=O)(=O)N3CCCCC3)ccc21 (stereo unspecified),inactive,–
CCOC(=O)c1cc2ccccc2nc1C,inactive,–
Oc1cc2c(cc1O)CN(C(=S)NCCc1ccc(Cl)cc1)CCC2,1.58 µM (active) and 631 nM (active),–
N[C@H](C(=O)O)c1ccc(C(=O)O)c(O)c1,31.6 µM (active),–
CO[C@@H]1COC(=O)C/C=C\[C@H](C)[C@@H](NS(=O)(=O)c2ccc(C)cc2)COC(=O)C/C=C\[C@@H]1C,–,6.59% [at 11.4 µM] and 13.2% [at 11.4 µM]
COC(=O)C1(C)C=CCN1C(=O)c1ccccc1 (stereo unspecified),inactive,–
CC[C@@H]1Cc2cc(O)ccc2C2=C1c1ccc(O)cc1C[C@H]2CC,25.1 µM (active),–
O=C(Nc1nncs1)c1ccccc1NS(=O)(=O)c1cccs1,31.6 µM (active),–
O=C(Nc1nc(-c2ccncc2)cs1)C1COc2ccccc2O1 (stereo unspecified),1 µM (active),–
CN1CCC(CNC(=O)c2ccc(-n3c(=O)c(=O)[nH]c4ccccc43)cc2)CC1,inactive,–
COC(=O)c1cccc(NC(=O)CSc2nc(C)cc(=O)[nH]2)c1,inactive,–
